Assay outcomes (PubChem)
Compounds with a hit are over-represented: about 1.6% of the library has one in this group of screens.
KCNQ2 inh: KCNQ2 (rat) channel inhibition; O88943; CHO-K1 KCNQ2, FluxOR thallium flux, 20 min; stronger effect = lower value; B-score at 10 µM; 310,000 compounds, 1.1% hits; AID 2156;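 active means fluorescence ratio B-score at most minus 3 library SDs, with starting brightness B-score within 2 library SDs, cut at about -5.5 in these data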
KCNQ2 pot: potentiators of rat KCNQ2 potassium channel; 310,000 compounds, 0.54% hits; AID 2239; B-score at 10 µM; O88943; CHO-K1 KCNQ2, FluxOR thallium flux fluorescence; stronger effect = higher value;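 active means fluorescence ratio B-score at least 3 SD of library B-scores, with initial fluorescence B-score within 3 of them, cut at about 5.3 in these data; same plate scores as AID 2156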;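 further: B-score of peak minus minimum over baseline fluorescence ratio after K+ and Tl+ stimulus; positive B-score means potentiation of KCNQ2 with more thallium influx and brighter signal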
KCNQ2 block conf: rat KCNQ2 channel inhibition, confirmatory screen; shares compounds with KCNQ2 inh; KCNQ2-expressing cells, thallium flux; stronger effect = lower value; activity change, negative = inhibition, % at 10 µM; 1,000 compounds, 57% hits
KCNQ1 spec: human KCNQ1 activity in KCNQ2 inhibitor specificity screen. shares compounds with KCNQ2 inh. KCNQ1-expressing cells, FluxOR thallium flux fluorescence; stronger effect = lower value. activity change, negative = inhibition, % at 10 µM. 1,000 compounds, 15% hits;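 active means activity change at least 3 SD of negative controls below their mean in both duplicate wells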;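 further: CHO cells stably transfected with KCNQ1 and depolarized by potassium stimulus; peak minus minimum fluorescence over baseline after thallium addition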
Target sequence (P51787 whole entry, looked up): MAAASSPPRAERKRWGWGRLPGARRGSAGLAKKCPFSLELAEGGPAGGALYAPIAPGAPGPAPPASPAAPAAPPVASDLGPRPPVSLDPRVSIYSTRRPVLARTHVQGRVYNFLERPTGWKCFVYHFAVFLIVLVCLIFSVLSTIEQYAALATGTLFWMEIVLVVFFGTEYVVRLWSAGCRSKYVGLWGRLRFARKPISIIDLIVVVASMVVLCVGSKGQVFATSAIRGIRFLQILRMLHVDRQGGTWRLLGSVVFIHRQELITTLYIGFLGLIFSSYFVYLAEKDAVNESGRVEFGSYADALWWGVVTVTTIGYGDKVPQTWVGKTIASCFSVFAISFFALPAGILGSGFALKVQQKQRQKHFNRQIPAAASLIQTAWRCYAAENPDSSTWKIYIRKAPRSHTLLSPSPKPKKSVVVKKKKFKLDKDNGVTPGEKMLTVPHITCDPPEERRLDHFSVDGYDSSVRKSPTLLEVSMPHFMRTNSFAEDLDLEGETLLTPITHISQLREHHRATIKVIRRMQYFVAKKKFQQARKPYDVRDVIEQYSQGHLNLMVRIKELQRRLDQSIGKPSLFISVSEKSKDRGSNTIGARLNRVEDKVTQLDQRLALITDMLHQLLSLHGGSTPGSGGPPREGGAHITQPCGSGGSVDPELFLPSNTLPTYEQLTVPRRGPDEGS
CHO parental ctr: activity in parental CHO cells lacking KCNQ2 | shares compounds with KCNQ2 inh | thallium flux counter-screen; stronger effect = lower value | activity change, % at 10 µM | 1,000 compounds, 14% hits
KCNQ2 inh confirm: confirmation of rat KCNQ2 potassium channel inhibitors | KCNQ2-expressing cells, automated patch clamp current | shares compounds with KCNQ2 inh | 550 compounds, 49% hits | AID 588531 | calls only at 10 µM
Of the large screens only hits and unclear results are named; the others gave an inactive call (follow-up assays come after a bar, where shown). Unless noted, how the calls were made is not given here.

Cc1cc(C)c(OCC(=O)Nc2ccccc2N2CCOCC2)c(C)c1	KCNQ2 inh -9.4 | KCNQ2 block conf inactive | KCNQ1 spec inactive | CHO parental ctr inactive
Cc1ccc(S(=O)(=O)C2CS(=O)(=O)CC2O)cc1 (centres undefined)	none
O=C(NC(Cc1ccccc1)C(=O)O)c1ccccc1 (centres undefined)	none (no result: KCNQ2 pot)
Cc1cccc(NC(=O)c2cccc(S(=O)(=O)NCc3ccccc3)c2)n1	none (no result: KCNQ2 pot)
Cc1cc(C)c(N=C2CCCN2Cc2ccccc2)c(C#N)c1	KCNQ2 inh -8.8 | KCNQ2 block conf -32% | KCNQ1 spec inactive | CHO parental ctr inactive | KCNQ2 inh confirm active
CC(=O)c1cccc(NC(=O)Nc2ccc3c(c2)N(C)C(=O)CS3)c1	KCNQ2 inh -8.5 | KCNQ2 block conf -44% | KCNQ1 spec -34% | CHO parental ctr -29% | KCNQ2 inh confirm inactive
COc1ccccc1N1CCN(c2nc(C)nc3c2oc2ccccc23)CC1	KCNQ2 inh -6.86 | KCNQ2 block conf inactive | KCNQ1 spec inactive | CHO parental ctr inactive
COc1ccc(CCNc2ncnc3cc(OC)c(OC)cc23)cc1OC	none
COc1cccc(N2CCN(C(=O)CN3C(=O)NC(C)(c4ccc5ccccc5c4)C3=O)CC2)c1 (centres undefined)	none
Cc1occc1-c1nnc(SCC(=O)c2ccc(F)cc2)n1Cc1ccco1	none (no result: KCNQ2 pot)
COc1cccc(N2C(=NC(=O)CCC3CCCC3)SC3CS(=O)(=O)CC32)c1 (centres undefined)	none
O=C(NCC(c1ccco1)N1CCc2ccccc2C1)c1ccc(Br)cc1 (centres undefined)	KCNQ2 inh -9.7 | KCNQ2 block conf -37% | KCNQ1 spec inactive | CHO parental ctr inactive | KCNQ2 inh confirm active
O=c1cc(CN2CCc3ccccc32)c2ccc(O)cc2o1	none (no result: KCNQ2 pot)
C=CCn1c(SCC(=O)NCc2ccccc2)nnc1-c1ccccc1O	none (no result: KCNQ2 pot)
CCN(CC)C(=O)COc1ccc2oc(-c3ccco3)cc(=O)c2c1	none
COc1ccccc1CNc1ncc(-c2ccc(F)cc2)n1C	none
CCCCc1ccc(NC(=O)CSC2=NN3CCCC(=O)N=C3S2)cc1	none
CCOc1ccc(CCNC(=O)C(O)c2ccccc2)cc1 (centres undefined)	none
COc1ccc(/C=N/NC(=O)c2cccnc2)cc1O	KCNQ2 inh -7.25 | KCNQ2 block conf inactive | KCNQ1 spec inactive | CHO parental ctr inactive
NC(=O)C1CCN(C(=O)C2CCC(=O)N(CC3CCCCC3)C2)CC1 (centres undefined)	none
COc1ccccc1N1CCN(C(=O)c2cccc(N3C(=O)NC4CC3(C)Oc3ccccc34)c2)CC1 (centres undefined)	KCNQ2 inh -7.67 | KCNQ2 block conf inactive | KCNQ1 spec inactive | CHO parental ctr inactive
COc1ccc(S(=O)(=O)N(C)C)cc1NC(=O)Cc1cccs1	none
CC(C)(C)C(=O)Nc1nnc(SCC(=O)Nc2nccs2)s1	none (no result: KCNQ2 pot)
Nc1nc(C(c2ccccc2)c2ccccc2)cs1	none
Cc1ccc(C(C(=O)NCc2ccc(F)cc2)N(C(=O)c2csnn2)C2CC2)o1 (centres undefined)	KCNQ2 inh -8.72 | KCNQ2 block conf -20.5% | KCNQ1 spec inactive | CHO parental ctr inactive | KCNQ2 inh confirm active
CCN(CC(=O)NCc1ccc(Cl)cc1)C(=O)c1oc2ccccc2c1C	KCNQ2 inh -7 | KCNQ2 block conf -19.0% | KCNQ1 spec inactive | CHO parental ctr inactive | KCNQ2 inh confirm active
O=C(/C=C/c1cccc(C(F)(F)F)c1)Nc1cccc(C(F)(F)F)c1	KCNQ2 inh -8.24 | KCNQ2 block conf inactive | KCNQ1 spec inactive | CHO parental ctr inactive
O=[N+]([O-])c1ccc(Cl)c(/C=N/N2CCN(Cc3ccccc3Cl)CC2)c1	KCNQ2 inh -7.2 | KCNQ2 block conf inactive | KCNQ1 spec inactive | CHO parental ctr inactive
CCC(=O)Nc1cc(-c2nn(C)c(=O)c3ccccc23)ccc1N1CCOCC1	none (no result: KCNQ2 pot)
CCN1CCN(c2oc(COc3ccc(Cl)cc3)nc2C#N)CC1	none (no result: KCNQ2 pot)
O=S(=O)(c1ccc(-c2n[nH]c(=S)o2)cc1)N1CCCCC1	none
COc1ccccc1CNC(=O)COC(=O)C1CCN(c2ccc(C(F)(F)F)cn2)CC1	KCNQ2 inh -6.8 | KCNQ2 block conf inactive | KCNQ1 spec inactive | CHO parental ctr inactive
Cc1ccc(C)c(NC(=S)N/N=C/C(C)c2ccccc2)c1 (centres undefined)	none (no result: KCNQ2 pot)
O=C(NC1CCCc2ccccc21)c1cccc(Br)c1 (centres undefined)	none (no result: KCNQ2 pot)
O=C(NCC1CCN(Cc2ccc(F)cc2)CC1)C1CCCN(c2ncnc3c2nc2n3CCCCC2)C1 (centres undefined)	none (no result: KCNQ2 pot)
